Drawing on PubChem BioAssay (NCATS), this text covers Potency for 14 molecules.

Results filed as inconclusive are left out. Entries that show only a call come without a potency. The source made the active and inactive calls. Calls come from the whole dose curve; as a rule, active = well fitted cell-killing curve with a large enough effect; inconclusive = small, poorly fitted or top-dose-only effect; inactive = flat fitted curve, though single readings scatter.
Potency is the fitted concentration of half-maximal effect.

This assay is described as follows: Cell Viability - LYMP2-020 (AID 986). Note: nearly all actives have a fitted effect of over 55% in size. The note with it: series mostly up to 92.2 µM. An excerpt: NIH Chemical Genomics Center [NCGC]
NIH Molecular Libraries Screening Centers Network [MLSCN]
National Institutes of Environmental Health Sciences [NIEHS]
National Toxicology Program [NTP]
We have developed a 1536-well cell-based assay for quantitative high throughput screening (qHTS) against a number of cell lines to determine in vitro cytotoxicity of small molecules. This particular assay uses a human lymphoblastoid cell line (LYMP2-020) purchased from Coriell Institute for Medical Research.
NCGC Assay Protocol Summary:
The CellTiter-Glo luminescent cell viability assay (Promega) is a homogeneous method to measure the number of viable cells in culture. The end point readout of this assay is based on quantitation of intracellular ATP, an indicator of metabolic activity, using the luciferase reaction. Luciferase catalyzes the oxidation of beetle Luciferin to oxyluciferin and light in the presence of ATP. The luminescent signal is proportional to amount of ATP present.
Using the CellTiter-Glo luminescent cell viability assay, the amount of cellular ATP was measured in the lymphoblastoid cell line with complete culture medium following compound treatment for 24 hours. The assay was performed in opaque white Kalypsys 1536-well plates. In the screen, tetraoctylammonium bromide was used as positive control. Library compounds were measured for their ability to cause acute toxicity in the cell line, as reflected by a decrease in intracellular ATP levels, in a concentration-dependent manner. […] AC50 values were determined from concentration-response data modeled with the standard Hill equation.
qHTS protocol for CellTiter Glo lymphoblastoid cellular assay
[Step] [Parameter] [Value] [Description]
1. Reagent; 5 uL; 2500 lymphoblastoid cells/well
2. Time; 5 hr; 37 C incubation
4. Controls; 23 nL; Tetraoctylammonium bromide 6.4pM to 92 uM
5. Time; 24 hr; 37 C incubation
6. Reagent; 5 uL; CellTiter Glo reagent
7. Time; 30 min; Room Temperature
8. Detection; Luminescence; Viewlux plate reader
Keywords: cell viability, cytotoxicity, lymphoblastoid cell line, luminescence, NTPHTS, NTPHTS_NCGC, NIEHS, DSSTox, MLSMR, MLSCN, NIH Roadmap, qHTS, NCGC
Regarding `CC(=O)O[C@]1(C(C)=O)CC[C@H]2[C@@H]3C=C(Cl)C4=CC(=O)[C@@H]5C[C@@H]5[C@]4(C)[C@H]3CC[C@@]21C`, the Potency entry is “inactive”.

For the molecule `CCCNC(=O)NS(=O)(=O)c1ccc(Cl)cc1`, the Potency result was “inactive”.

As for `CCCCC1C(=O)N(c2ccccc2)N(c2ccccc2)C1=O`, the Potency entry was “inactive”.

For `CC(=O)c1ccc(S(=O)(=O)NC(=O)NC2CCCCC2)cc1`, the Potency result was “inactive”.

Regarding `O=c1c(-c2ccc(O)cc2)coc2cc(O)ccc12`, the Potency result is “inactive”.

Consider `CC1=C(/C=C/C(C)=C/C=C/C(C)=C/C(=O)Nc2ccc(O)cc2)C(C)(C)CCC1`, for which the Potency was 50.1 µM (active).

With `CC/C(=C(\c1ccccc1)c1ccc(OCCN(C)C)cc1)c1ccccc1`, the Potency is 50.1 µM (active).

In the case of `O=c1[nH]cnc2c1ncn2[C@H]1CC[C@@H](CO)O1`, the Potency entry is “inactive”.

Consider `CN(C)CCC(c1ccccc1)c1ccccn1` (centres undefined), for which the Potency result is “inactive”.

In the case of `CCn1cc(C(=O)O)c(=O)c2ccc(C)nc21`, the Potency entry was “inactive”.

On to `O=C(O)c1cc(O)c2c(c1)C(=O)c1cccc(O)c1C2=O`, for which the Potency result is “inactive”.

As for `O=c1c(O)c(-c2ccc(O)cc2)oc2cc(O)cc(O)c12`, the Potency result is “inactive”.

On to `O=C(O)Cc1cccc2ccccc12`, for which the Potency entry is “inactive”.

Regarding `O=C1NC(=O)C(c2ccccc2)(c2ccccc2)N1`, the Potency result is “inactive”.
